Bioassay records: PubChem, National Center for Advancing Translational Sciences (NCATS)
This is a sample that favours compounds with a hit; in the whole collection about 18% have one here.
DT40 TDP1 CPT = growth inhibition of DT40 Tdp1-/-;hTDP1 cells with camptothecin (screen for TDP1 inhibitors); AID 686979; chicken DT40 Tdp1-/-;hTDP1 cells + 20 nM CPT, ATP luminescence, 48 h; Potency, µM (series often up to 46.2 µM), for inactives: at the highest dose activity change, negative = growth inhibition, usual class: inhibitors; 420,000 tested, 12% active; further: potency means the concentration at half of the fitted maximal effect; nearly all actives have a fitted effect of over 55% in size
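Cell growth measured by CellTiter-Glo luminescence after a minimum 48 h, 37 C compound exposure with 20 nM CPT in Tdp1-knockout DT40 cells stably expressing hTDP1, seeded 400/well; qHTS titration format.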
TDP1 cell noCPT = qHTS for Inhibitors of human tyrosyl-DNA phosphodiesterase 1 (TDP1): qHTS in cells in absence of CPT; Potency, µM (highest dose often 46.2 µM), without a hit: at the top dose activity change, negative = growth inhibition, most hits filed as inhibitors; DT40 Tdp1-/- hTDP1 cells, no CPT, ATP luminescence, 48 h; AID 686978, 2013; 420,000 tested, 15% active; further: potency means the concentration at half of the fitted maximal effect; nearly all actives have a fitted effect of over 55% in size
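Seeded 400 DT40-hTDP1 cells/well (vehicle DMSO, no 20 nM CPT); pinned compounds; ≥48 hr at 37 °C; CellTiter-Glo luminescence as viability measure.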
IL-1B inflam inh = blocks inflammasome-driven IL-1 beta release; activity change, % at 57.5 µM; 360,000 tested, 4.7% active; AID 743279; THP-1 LPS/ATP IL-1B secretion, AlphaLISA, 16 h; active compounds read low; in the data active means activity change below about -50%; inconclusive means mostly about -30% to -49%
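Secreted IL-1B measured by AlphaLISA bead assay after 16 h compound exposure of THP-1 cells; compounds (final up to 57.5 uM) added 1 h before LPS (250 ng/mL) and ATP (1.25 mM) stimulation; lower signal means less secretion.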
VP16 counter = inhibits Gal4-VP16 luciferase reporter, ROR gamma counter-screen; AID 2546; Potency, µM (doses to about 53.6 µM), for inactives: top-dose activity, negative = inhibition, usual class: inhibitors; 310,000 tested, 3.5% active; Drosophila S2 Gal4-VP16 UAS-luciferase, luminescence, 20 h;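 further: Gal4-VP16 expression switched on by copper sulfate through the metallothionein promoter; potency means the concentration at half of the fitted maximal effect; nearly all actives have a fitted effect of over 50% in size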
RORg inh = ROR gamma (mouse) transcription inhibition | P51450 | 310,000 tested, 5.4% active | Drosophila S2 Gal4-RORgamma UAS-luciferase reporter, 20 h | Potency, µM (doses to about 53.6 µM), for the others: top-dose activity change, negative = inhibition, usual class: inhibitors | AID 2551; further: potency means the concentration at half of the fitted maximal effect; nearly all actives have a fitted effect of over 60% in size
Target sequence (P51450 whole entry, looked up, the tested form may be a part): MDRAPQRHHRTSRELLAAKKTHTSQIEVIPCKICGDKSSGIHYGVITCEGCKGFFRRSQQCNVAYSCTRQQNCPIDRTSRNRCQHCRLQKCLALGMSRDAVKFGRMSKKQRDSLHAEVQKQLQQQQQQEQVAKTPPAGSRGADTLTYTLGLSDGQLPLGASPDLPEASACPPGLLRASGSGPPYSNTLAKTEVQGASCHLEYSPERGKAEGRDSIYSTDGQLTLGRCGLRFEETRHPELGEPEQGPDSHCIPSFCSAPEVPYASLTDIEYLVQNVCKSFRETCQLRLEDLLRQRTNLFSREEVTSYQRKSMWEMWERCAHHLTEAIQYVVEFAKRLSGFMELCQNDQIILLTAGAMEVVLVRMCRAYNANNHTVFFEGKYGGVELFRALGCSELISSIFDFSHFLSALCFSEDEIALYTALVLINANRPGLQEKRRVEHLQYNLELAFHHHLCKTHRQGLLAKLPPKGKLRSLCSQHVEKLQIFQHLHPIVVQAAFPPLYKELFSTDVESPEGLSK
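Compounds are pin-transferred onto Drosophila Schneider cells expressing a copper-inducible Gal4–ROR gamma transactivation domain fusion. After 1 hr, copper sulfate is added to 700 uM final; luciferase is read 20 hr later.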
LDHA block = blocks human lactate dehydrogenase A | P00338 | purified LDHA, NADH/diaphorase-resazurin fluorescence; active compounds read low | activity change, % (values are at about 110 or 230 µM) | 480,000 tested, 0.15% active; in the data active means activity change below about -30%; inconclusive means mostly about -25% to -30%;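 further: plate controls were DMSO wells for no effect and wells without enzyme for full effect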
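LDH5 2 nM; NADH 0.06 mM, pyruvate 0.2 mM; 200 mM Tris pH 7.4, EDTA, Tween-20; 5 min RT. Detection: diaphorase 0.133 mg/mL + resazurin 37 µM, fluorescence ex540/em590 at 0 and 20 min; normalized to enzyme-free and DMSO wells.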
An asterisk follows results filed as active; u = inconclusive; x = no result shown. Unless noted, the call rests on the fitted dose curve; in most records, active means well fitted curve in the direction sought with a large enough effect; inconclusive means small, poorly fitted or top-dose-only effect, or another doubt; inactive means no such curve, though single readings can be large; an effect the other way counts as inactive or inconclusive. Unless noted, on the % scale 0 is the no-effect control and ±100 the full control effect.

SMILES | DT40 TDP1 CPT | TDP1 cell noCPT | IL-1B inflam inh | VP16 counter | RORg inh | LDHA block
O=C(Nc1ccc(-n2cccn2)cc1)C1CCCCN1Cc1cccc2cccnc12 (stereo not given) | u | u | -50.3* | 0.0% | -10.0% | -6.6
COc1nc(N)nc2nc[nH]c12 | 1.8% | 4.3% | -77.3* | 3.6% | -23.6% | -4.2
Cc1noc(C)c1Cn1c(=O)c2c(ncn2CCC(C)C)n(Cc2ccccc2)c1=O | x | x | x | x | x | 11.3
COc1ccc(CNc2nc3ccccc3n2CCN2CCCCC2)c(OC)c1 | 18.4µM* | 23.1µM* | -100.3* | -22.3% | 12.6µM* | 0.8
COC(=O)C1(C(=O)OC)CC(C(=O)OC)(C(=O)OC)C(C(=O)OC)(C(=O)OC)C1 | x | x | x | x | x | 9.2
CC(C)c1ccc(NC2CCCN(C(=O)c3ccc(N4CCOCC4)cc3)C2)cc1 (stereo not given) | u | 16.4µM* | -5.9 | -9.7% | 35.7% | 7.4
COc1cc2nc(CCc3nc4cc(OC)c(OC)cc4[nH]3)[nH]c2cc1OC | 5.62µM* | 2µM* | x | x | x | x
CC(C)(C)c1nnc2sc(-c3c[nH]c4ccccc34)nn12 | x | x | x | x | x | -3.4
COc1ccc(-c2sc(Nc3ccccc3)n[n+]2-c2ccc(F)cc2)c(OC)c1OC | u | 13µM* | -13.4 | -4.4% | -2.1% | 3.5
CCc1ccc(NC(=O)CN(C(=O)N2CCN(CC)CC2)S(=O)(=O)c2ccc(C)cc2)cc1 | 1.2% | -2.9% | -55.4* | x | x | -3.0
CC(C)NS(=O)(=O)c1cccc(C(=O)OCc2nc3ccccc3o2)c1 | x | x | x | x | x | -2.2
COc1cc(C(=O)OCC(=O)NC(=O)NCc2ccco2)cc(OC)c1C | x | x | x | x | x | 8.1
Cc1ccc(S(=O)(=O)CCC(=O)Nc2nc3c(s2)CCCC3)cc1 | u | 29.1µM* | 28.2 | -2.5% | -1.8% | -0.2
CCC(CC)NC(=O)COC(=O)/C=C/c1cccc2cccnc12 | x | x | x | x | x | 8.7
Cn1c(SCC(=O)NCC2CCCO2)ncc(C(=O)Nc2ccc(Cl)cc2)c1=O (stereo not given) | 7.31µM* | 9.2µM* | -14.7 | x | x | -3.9
COCCN(C(=O)Cn1nnc2ccccc21)C(C(=O)NC1CCCCC1)c1ccc(OC)cc1OC (stereo not given) | -4.0% | -6.6% | -11.3 | -13.7% | 4.5% | 1.5
CC(C)C(=O)Nc1nnc(-c2ccccc2)o1 | -17.0% | -19.8% | 4.9 | u | u | -0.1
COc1ccc(OC)c(C(Cc2ccnc3ccccc23)Cc2ccnc3ccccc23)c1 | 12.6µM* | 12.6µM* | x | x | x | 0.2
COc1cc(CN(C2CC2)S(=O)(=O)c2ccccc2Br)cc(OC)c1 | u | 13µM* | 3.9 | x | x | -7.7
CCOC(=O)CSc1nc2c(c(=O)[nH]c(=O)n2C)n1Cc1ccccc1Cl | x | x | x | x | x | 27.9
Cc1ccc2oc(-c3ccc(NC(=O)c4ccccc4F)cc3)nc2c1 | x | x | x | x | x | 2.2
CC(=O)Nc1cc(C(=O)N2CCCC2)ccc1Sc1ccc(Cl)cc1 | 20µM* | u | 2.9 | 2.3% | u | -5.7
O=C(N[C@@H](Cc1ccccc1)C(=O)OCc1ccccc1)c1nc[nH]c1C(=O)N1CCNCC1 | 5.3% | -17.1% | -6.0 | x | x | -1.7
COc1ccc(NC(=O)Cn2c(SCc3cccc(C)c3)nc3ccncc32)c(OC)c1OC | x | x | x | x | x | 3.0
CC(C)c1ccc(NC(=O)c2nc3ccccc3n(C)c2=O)cc1 | x | x | x | x | x | -1.8
CCCc1c(C)nc2ccc(C)cc2c1SCC(=O)O | x | x | x | x | x | -0.4
COc1cc(C(=O)NC(=S)Nc2ccccc2N2CCOCC2)cc(OC)c1OC | 18.4µM* | 11.6µM* | -15.0 | -13.1% | -15.7% | -0.6
COc1ccccc1-c1cc(=O)c2cc(NS(=O)(=O)c3ccccc3)ccc2o1 | x | x | x | x | x | 1.4
Cc1ccc(N2CN(CCN3CCOCC3)Cn3c2nc(C)c(C)c3=O)cc1C | x | x | x | x | x | -4.8
CCCn1c(C)cc(C(=O)CSc2nnc(-c3ccncc3)n2-c2ccccc2)c1C | x | x | x | x | x | 17.6
